From ChEMBL document CHEMBL1961873, “Compounds: GSK PKIS; Assays: Nanosyn kinase panel” (2012)

What was measured:
[1] = biological target: Protein kinase C gamma type (Homo sapiens) (UniProt P05129); settings: at 1 µM;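 also: each value is an averaged percent inhibition of the enzyme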
[2] = biological target: T1, Protein kinase C iota type (Homo sapiens) (UniProt P41743); settings: at 0.1 µM
T1 sequence (whole entry): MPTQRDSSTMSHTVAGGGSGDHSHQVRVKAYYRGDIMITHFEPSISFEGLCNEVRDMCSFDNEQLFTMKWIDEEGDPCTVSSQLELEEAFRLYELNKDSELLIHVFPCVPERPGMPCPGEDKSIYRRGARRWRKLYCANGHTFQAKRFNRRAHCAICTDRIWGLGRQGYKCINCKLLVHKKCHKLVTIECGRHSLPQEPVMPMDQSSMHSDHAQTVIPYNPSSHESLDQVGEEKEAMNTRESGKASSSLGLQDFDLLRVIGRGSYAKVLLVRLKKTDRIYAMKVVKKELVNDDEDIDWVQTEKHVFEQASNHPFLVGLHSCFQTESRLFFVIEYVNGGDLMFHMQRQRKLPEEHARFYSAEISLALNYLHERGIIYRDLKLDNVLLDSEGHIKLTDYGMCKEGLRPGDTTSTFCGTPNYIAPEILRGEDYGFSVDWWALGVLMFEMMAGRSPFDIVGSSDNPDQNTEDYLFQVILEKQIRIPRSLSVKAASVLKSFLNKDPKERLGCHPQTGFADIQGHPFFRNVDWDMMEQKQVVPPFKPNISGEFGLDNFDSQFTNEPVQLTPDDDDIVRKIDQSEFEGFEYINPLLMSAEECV

[3] = biological target: T1, Protein kinase C iota type (Homo sapiens); settings: at 1 µM
[4] = biological target: Protein kinase C theta type (Homo sapiens) (UniProt Q04759); settings: at 0.1 µM
[5] = biological target: Protein kinase C theta type (Homo sapiens) (UniProt Q04759); settings: at 1 µM
[6] = biological target: Protein kinase C beta type (Homo sapiens) (UniProt P05771); settings: at 0.1 µM
[7] = biological target: Protein kinase C beta type (Homo sapiens) (UniProt P05771); settings: at 1 µM
[8] = biological target: T2, Serine/threonine-protein kinase D1 (Homo sapiens) (UniProt Q15139); settings: at 0.1 µM
T2 sequence (whole entry): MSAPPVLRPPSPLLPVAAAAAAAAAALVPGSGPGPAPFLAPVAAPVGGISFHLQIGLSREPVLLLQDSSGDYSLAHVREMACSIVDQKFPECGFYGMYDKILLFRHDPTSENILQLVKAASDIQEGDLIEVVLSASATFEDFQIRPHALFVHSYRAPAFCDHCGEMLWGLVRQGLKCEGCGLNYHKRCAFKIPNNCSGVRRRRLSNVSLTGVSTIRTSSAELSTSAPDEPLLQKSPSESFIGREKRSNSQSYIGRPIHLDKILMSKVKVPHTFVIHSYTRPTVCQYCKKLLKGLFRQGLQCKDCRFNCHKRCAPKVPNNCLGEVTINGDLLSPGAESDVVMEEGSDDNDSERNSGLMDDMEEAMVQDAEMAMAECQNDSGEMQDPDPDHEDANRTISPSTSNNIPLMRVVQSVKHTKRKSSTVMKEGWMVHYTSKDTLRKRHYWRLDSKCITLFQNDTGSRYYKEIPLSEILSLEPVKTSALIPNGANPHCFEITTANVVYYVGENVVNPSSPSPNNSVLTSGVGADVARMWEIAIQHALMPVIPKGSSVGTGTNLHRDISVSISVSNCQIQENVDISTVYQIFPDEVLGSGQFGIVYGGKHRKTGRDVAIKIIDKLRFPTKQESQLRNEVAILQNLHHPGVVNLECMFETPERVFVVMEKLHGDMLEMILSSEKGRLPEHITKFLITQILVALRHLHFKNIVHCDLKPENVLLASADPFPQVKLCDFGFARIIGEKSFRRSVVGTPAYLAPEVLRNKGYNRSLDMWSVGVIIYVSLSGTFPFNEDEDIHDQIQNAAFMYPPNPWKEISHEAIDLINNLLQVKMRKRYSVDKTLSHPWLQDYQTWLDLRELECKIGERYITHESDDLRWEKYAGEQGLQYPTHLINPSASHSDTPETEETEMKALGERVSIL

[9] = biological target: T2, Serine/threonine-protein kinase D1 (Homo sapiens); settings: at 1 µM
[10] = biological target: T3, Serine/threonine-protein kinase D2 (Homo sapiens) (UniProt Q9BZL6); settings: at 0.1 µM
T3 sequence (whole entry): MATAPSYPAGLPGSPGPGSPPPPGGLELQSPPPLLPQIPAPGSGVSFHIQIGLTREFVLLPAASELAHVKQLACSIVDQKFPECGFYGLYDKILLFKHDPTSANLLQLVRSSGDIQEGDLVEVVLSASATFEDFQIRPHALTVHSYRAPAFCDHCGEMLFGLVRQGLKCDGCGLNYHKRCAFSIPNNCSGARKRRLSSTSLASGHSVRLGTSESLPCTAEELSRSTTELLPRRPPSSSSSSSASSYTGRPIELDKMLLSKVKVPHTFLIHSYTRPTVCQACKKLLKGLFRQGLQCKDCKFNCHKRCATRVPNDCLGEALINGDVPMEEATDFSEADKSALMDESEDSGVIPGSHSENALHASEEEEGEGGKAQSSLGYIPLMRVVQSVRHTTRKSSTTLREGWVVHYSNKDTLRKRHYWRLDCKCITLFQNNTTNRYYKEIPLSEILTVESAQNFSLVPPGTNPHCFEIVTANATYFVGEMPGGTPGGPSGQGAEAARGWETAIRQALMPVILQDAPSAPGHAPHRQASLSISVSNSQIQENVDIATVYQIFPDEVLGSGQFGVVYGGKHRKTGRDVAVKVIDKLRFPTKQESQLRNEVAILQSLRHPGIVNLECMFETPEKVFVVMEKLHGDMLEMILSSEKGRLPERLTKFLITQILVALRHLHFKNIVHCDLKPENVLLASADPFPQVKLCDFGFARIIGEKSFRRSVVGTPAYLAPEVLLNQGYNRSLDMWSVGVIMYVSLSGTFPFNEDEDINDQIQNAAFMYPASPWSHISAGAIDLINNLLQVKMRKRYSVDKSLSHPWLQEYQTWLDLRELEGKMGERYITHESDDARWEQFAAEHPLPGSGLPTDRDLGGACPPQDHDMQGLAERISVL

[11] = biological target: T3, Serine/threonine-protein kinase D2 (Homo sapiens); settings: at 1 µM
[12] = biological target: T4, Serine/threonine-protein kinase D3 (Homo sapiens) (UniProt O94806); settings: at 0.1 µM
T4 sequence (whole entry): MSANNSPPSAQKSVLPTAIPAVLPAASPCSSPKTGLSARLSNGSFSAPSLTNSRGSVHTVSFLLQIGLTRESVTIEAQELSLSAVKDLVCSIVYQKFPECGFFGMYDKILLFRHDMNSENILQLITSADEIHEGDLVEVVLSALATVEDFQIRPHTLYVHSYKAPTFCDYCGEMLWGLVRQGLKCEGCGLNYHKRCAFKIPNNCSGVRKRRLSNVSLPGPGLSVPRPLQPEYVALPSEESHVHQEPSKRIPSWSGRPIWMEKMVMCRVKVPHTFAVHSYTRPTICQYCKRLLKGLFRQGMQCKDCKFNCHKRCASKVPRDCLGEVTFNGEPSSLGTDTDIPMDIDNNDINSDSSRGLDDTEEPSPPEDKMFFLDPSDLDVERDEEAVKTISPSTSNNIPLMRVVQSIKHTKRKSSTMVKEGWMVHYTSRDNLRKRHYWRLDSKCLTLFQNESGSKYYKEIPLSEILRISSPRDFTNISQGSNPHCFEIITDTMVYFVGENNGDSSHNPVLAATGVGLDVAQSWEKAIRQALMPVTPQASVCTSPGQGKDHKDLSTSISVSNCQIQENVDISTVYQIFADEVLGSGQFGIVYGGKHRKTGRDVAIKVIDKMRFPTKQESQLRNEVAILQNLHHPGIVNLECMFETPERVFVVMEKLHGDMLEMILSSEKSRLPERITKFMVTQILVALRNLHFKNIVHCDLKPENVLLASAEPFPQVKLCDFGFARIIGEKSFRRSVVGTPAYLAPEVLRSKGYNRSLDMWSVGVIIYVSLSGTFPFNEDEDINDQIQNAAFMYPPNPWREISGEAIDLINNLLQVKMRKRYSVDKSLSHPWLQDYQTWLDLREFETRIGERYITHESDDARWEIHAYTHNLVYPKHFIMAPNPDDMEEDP

[13] = biological target: T4, Serine/threonine-protein kinase D3 (Homo sapiens); settings: at 1 µM
[14] = biological target: T5, cGMP-dependent protein kinase 1 (Homo sapiens) (UniProt Q13976); settings: at 0.1 µM
T5 sequence (whole entry): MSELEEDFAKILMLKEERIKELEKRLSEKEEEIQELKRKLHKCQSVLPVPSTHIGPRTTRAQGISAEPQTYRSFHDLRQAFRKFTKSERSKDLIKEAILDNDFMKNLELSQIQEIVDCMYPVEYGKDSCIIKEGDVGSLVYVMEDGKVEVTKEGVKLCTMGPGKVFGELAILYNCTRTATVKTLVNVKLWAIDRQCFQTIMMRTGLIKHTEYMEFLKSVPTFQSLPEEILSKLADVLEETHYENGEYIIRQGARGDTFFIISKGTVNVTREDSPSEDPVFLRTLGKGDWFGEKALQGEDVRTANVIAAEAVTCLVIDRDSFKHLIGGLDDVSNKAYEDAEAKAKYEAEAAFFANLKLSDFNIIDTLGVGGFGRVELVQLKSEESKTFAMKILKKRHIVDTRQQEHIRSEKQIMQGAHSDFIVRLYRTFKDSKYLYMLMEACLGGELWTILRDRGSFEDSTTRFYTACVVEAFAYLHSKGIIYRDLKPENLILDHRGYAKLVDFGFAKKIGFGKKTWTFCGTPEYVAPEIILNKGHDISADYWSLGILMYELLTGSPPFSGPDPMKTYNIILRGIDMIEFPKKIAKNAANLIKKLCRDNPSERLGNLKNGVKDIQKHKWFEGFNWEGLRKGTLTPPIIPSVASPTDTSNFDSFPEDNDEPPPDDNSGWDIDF

[15] = biological target: T5, cGMP-dependent protein kinase 1 (Homo sapiens); settings: at 1 µM
[16] = biological target: T6, cGMP-dependent protein kinase 2 (Homo sapiens) (UniProt Q13237); settings: at 0.1 µM
T6 sequence (whole entry): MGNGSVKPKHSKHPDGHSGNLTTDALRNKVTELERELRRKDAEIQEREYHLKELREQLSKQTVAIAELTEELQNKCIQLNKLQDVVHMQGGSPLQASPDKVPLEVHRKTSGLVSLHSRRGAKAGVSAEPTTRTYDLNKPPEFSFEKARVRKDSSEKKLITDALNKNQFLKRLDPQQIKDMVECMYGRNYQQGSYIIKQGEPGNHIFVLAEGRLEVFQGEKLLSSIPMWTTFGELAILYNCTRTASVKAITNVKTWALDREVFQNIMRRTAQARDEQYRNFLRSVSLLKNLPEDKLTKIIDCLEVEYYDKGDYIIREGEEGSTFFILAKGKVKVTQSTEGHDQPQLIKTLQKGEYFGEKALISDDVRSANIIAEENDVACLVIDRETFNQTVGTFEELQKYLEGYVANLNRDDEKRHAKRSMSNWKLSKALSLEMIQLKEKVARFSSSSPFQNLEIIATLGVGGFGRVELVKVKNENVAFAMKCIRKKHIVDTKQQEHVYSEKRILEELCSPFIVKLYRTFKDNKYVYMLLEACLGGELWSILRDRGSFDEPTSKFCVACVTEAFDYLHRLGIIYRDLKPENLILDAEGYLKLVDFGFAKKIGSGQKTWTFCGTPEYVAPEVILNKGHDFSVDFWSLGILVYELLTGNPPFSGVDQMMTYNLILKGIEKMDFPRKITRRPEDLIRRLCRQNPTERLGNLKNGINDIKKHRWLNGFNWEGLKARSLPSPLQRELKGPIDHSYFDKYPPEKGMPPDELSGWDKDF

[17] = biological target: T6, cGMP-dependent protein kinase 2 (Homo sapiens); settings: at 1 µM
[18] = biological target: T7, cAMP-dependent protein kinase catalytic subunit PRKX (Homo sapiens) (UniProt P51817); settings: at 0.1 µM
T7 sequence (whole entry): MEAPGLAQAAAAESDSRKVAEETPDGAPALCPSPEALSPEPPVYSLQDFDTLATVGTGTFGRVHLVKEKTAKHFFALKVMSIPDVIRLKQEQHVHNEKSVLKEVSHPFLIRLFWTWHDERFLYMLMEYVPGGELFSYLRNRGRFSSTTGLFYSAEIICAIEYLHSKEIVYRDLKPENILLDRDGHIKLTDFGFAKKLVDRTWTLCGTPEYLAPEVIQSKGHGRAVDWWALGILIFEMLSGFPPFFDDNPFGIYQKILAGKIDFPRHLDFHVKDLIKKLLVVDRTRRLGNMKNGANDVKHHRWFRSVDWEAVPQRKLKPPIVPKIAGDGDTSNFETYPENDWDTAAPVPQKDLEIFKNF

[19] = biological target: T7, cAMP-dependent protein kinase catalytic subunit PRKX (Homo sapiens); settings: at 1 µM
[20] = biological target: Rho-associated protein kinase 1 (Homo sapiens) (UniProt Q13464); settings: at 0.1 µM;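 also: values are mean percent inhibition of ROCK1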
Chain of Rho-associated protein kinase 1 (Homo sapiens) (Q13464 2-1354 limits assumed): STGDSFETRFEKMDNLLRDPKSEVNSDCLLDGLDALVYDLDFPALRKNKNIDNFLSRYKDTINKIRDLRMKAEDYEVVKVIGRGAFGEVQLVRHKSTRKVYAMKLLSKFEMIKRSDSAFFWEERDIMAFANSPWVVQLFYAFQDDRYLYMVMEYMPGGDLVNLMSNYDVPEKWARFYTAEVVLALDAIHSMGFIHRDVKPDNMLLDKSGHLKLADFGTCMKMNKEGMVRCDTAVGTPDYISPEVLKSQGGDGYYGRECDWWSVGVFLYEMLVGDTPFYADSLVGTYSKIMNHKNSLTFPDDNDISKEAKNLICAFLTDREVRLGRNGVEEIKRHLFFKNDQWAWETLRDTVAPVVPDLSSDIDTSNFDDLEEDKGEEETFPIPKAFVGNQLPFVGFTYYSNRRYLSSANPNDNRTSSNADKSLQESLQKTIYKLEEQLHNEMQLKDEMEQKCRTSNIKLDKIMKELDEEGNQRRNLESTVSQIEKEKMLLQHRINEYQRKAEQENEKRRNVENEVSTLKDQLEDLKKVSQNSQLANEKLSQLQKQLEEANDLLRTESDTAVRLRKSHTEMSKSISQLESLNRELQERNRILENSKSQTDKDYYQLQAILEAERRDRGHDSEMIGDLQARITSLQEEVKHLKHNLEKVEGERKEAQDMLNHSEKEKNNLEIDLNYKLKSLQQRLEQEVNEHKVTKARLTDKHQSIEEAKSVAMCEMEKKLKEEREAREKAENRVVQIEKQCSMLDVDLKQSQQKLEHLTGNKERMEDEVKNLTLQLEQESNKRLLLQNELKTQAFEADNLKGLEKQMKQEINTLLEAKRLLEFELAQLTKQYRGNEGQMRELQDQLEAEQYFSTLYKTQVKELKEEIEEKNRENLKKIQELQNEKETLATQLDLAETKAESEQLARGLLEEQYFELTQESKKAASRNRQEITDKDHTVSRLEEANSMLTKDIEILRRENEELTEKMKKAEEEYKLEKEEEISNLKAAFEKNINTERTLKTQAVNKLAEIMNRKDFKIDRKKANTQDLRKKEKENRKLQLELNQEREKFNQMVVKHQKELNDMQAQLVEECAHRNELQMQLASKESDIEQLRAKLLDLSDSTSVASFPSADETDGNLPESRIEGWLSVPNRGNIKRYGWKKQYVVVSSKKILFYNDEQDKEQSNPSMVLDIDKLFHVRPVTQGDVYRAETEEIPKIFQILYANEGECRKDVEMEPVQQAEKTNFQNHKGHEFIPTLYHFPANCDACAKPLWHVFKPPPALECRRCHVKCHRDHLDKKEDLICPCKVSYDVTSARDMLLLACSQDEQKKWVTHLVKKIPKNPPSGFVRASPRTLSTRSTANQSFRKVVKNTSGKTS

Chain of Protein kinase C theta type (Homo sapiens) (Q04759 whole entry, looked up): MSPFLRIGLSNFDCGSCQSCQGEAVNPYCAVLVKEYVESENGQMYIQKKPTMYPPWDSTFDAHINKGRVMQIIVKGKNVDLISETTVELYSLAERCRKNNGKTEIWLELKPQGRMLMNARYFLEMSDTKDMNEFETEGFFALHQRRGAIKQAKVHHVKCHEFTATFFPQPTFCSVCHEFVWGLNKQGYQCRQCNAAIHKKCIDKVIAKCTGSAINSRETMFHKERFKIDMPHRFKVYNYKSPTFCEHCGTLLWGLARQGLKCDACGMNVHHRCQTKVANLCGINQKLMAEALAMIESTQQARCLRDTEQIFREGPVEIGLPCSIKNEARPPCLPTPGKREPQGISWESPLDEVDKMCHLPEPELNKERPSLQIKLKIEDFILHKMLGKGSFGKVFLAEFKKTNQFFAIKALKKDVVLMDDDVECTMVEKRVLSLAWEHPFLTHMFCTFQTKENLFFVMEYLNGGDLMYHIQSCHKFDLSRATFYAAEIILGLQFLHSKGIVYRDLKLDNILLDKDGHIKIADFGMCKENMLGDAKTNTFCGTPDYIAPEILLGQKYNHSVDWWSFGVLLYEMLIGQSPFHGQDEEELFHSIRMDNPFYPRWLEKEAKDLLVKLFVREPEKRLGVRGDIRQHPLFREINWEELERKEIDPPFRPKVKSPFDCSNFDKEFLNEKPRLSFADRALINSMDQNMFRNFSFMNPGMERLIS
Chain of Protein kinase C beta type (Homo sapiens) (P05771 2-671 limits assumed): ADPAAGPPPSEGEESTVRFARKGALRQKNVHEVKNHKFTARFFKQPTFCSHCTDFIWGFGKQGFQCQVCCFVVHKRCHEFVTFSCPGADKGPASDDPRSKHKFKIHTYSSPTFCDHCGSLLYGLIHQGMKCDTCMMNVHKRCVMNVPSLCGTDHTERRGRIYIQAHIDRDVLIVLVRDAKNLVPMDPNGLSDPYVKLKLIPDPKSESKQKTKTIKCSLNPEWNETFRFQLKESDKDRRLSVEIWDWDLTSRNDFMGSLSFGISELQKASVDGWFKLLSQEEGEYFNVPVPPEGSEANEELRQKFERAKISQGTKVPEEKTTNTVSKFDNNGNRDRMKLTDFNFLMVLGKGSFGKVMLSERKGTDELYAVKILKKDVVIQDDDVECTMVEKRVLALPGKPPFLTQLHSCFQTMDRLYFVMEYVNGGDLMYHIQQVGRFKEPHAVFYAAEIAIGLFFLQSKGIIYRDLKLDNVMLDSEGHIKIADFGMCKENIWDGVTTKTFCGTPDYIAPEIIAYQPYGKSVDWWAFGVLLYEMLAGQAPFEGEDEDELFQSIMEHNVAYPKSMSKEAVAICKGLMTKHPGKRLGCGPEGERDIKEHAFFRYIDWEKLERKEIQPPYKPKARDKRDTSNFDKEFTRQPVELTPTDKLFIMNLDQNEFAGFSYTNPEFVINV

SMILES: COc1cc(C)c(N(C)C(=O)CN(C)C)cc1Nc1nc(Nc2cccc(F)c2C(N)=O)c2cc[nH]c2n1
- inhibition [1]: 0.07%
- inhibition [2]: 0.9%
- inhibition [3]: 1.43%
- inhibition [4]: -0.27%
- inhibition [5]: -0.14%
- inhibition [6]: 0.9%
- inhibition [7]: 0.92%
- inhibition [8]: -1.96%
- inhibition [9]: -0.45%
- inhibition [10]: -2.04%
- inhibition [11]: -0.62%
- inhibition [12]: -1.31%
- inhibition [13]: 0.06%
- inhibition [14]: 0.67%
- inhibition [15]: 3.77%
- inhibition [16]: 2.1%
- inhibition [17]: 2.31%
- inhibition [18]: 0.78%
- inhibition [19]: -0.64%
- inhibition [20]: 0.77%

SMILES: c1ccc(-c2n[nH]cc2-c2ccnc(-c3ccc(OCCN4CCOCC4)cc3)c2)nc1
- inhibition [1]: 4%
- inhibition [2]: 3.68%
- inhibition [3]: 4.56%
- inhibition [4]: 0.5%
- inhibition [5]: -0.12%
- inhibition [6]: 3.96%
- inhibition [7]: 3.92%
- inhibition [8]: 10.3%
- inhibition [9]: 66.3%
- inhibition [10]: 16.2%
- inhibition [11]: 80.7%
- inhibition [12]: 5.97%
- inhibition [13]: 57.5%
- inhibition [14]: 3.53%
- inhibition [15]: 4.78%
- inhibition [16]: 4.17%
- inhibition [17]: 3.32%
- inhibition [18]: 4.09%
- inhibition [19]: 2.55%
- inhibition [20]: 1.08%

SMILES: CCc1cccc(CC)c1/C=C/c1cncc(C(=O)NC)c1
- inhibition [1]: 2.81%
- inhibition [2]: 2.1%
- inhibition [3]: 3.47%
- inhibition [4]: 1.41%
- inhibition [5]: -0.25%
- inhibition [6]: 0.14%
- inhibition [7]: -0.35%
- inhibition [8]: 2.52%
- inhibition [9]: 6.44%
- inhibition [10]: 3.28%
- inhibition [11]: 7.18%
- inhibition [12]: 3.3%
- inhibition [13]: 7.02%
- inhibition [14]: 2.74%
- inhibition [15]: 2.71%
- inhibition [16]: 1.38%
- inhibition [17]: 1.83%
- inhibition [18]: 3.9%
- inhibition [19]: -1.34%
- inhibition [20]: 0.87%
